Most compounds without a hit are left out; they make up all but 5.8% or so of the library.
KB-3-1 tox: kills parental KB-3-1 adenocarcinoma cells; KB-3-1 viability, CellTiter-Glo ATP luminescence, 72 h; Potency, µM (doses to about 46.1 µM), usual class: cytotoxic; 400,000 tested, 1.4% active; also: % is scaled to controls: 0 for no effect and ±100 for the full control effect; nearly all actives have a fitted effect of over 60% in size
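Here the drug-naive KB-3-1 line serves as comparator for MDR sub-line selectivity; cells received compound titrations, 72 h at 37 °C, then CellTiter-Glo readout.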
PINK1 expr mod: PINK1 expression modulation; PINK1 immunofluorescence, high-content cytometry, 24 h; Potency, µM (series often up to 76.6 µM), without a hit: top-dose activation (PINK1 increase), actives largely listed as activators; 410,000 tested, 0.2% active; AID 624263; active = well fitted activation curve with a large enough effect; inconclusive = small, poorly fitted or top-dose-only effect; cell line not stated here; also: % of control where 0% means no effect; nearly all actives have a fitted effect of over 65% in size
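Cells are seeded, rested 12 hours, then given compound at five concentrations or DMSO for 24 hours. After fixation, blocking and antibody staining, PINK1 amount and mitochondrial localization are scored; CCCP serves as control.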
SW480 rereplic: induces DNA re-replication in SW480 colon adenocarcinoma cells. SW480 DNA re-replication, Hoechst DNA content imaging, 48 h. Potency, µM (series often up to 46.1 µM), for the others: at the highest dose re-replication activation, usual class: activators. 340,000 tested, 1.8% active. AID 624297; also: % of control where 0% means no effect; nearly all actives have a fitted effect of over 55% in size
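Compounds, transferred as 23 nL by pin tool, were incubated with cells for 48 hr; DNA content per nucleus was then quantified by Hoechst staining and fluorescence plate imaging.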
MCF10A rereplic: induces DNA re-replication in MCF 10a normal breast cells | MCF 10A DNA re-replication, Hoechst nuclear intensity, 48 h | Potency, µM (doses to about 46.1 µM), without a hit: at the highest dose activity, positive = re-replication, usual class: activators | 350,000 tested, 2.9% active | AID 624296; also: % of control where 0% means no effect; nearly all actives have a fitted effect of over 50% in size
ALOX12 inh: inhibitors of human 12S-lipoxygenase ALOX12. Potency, µM (doses to about 108 µM), for the others: top-dose activity change, negative = inhibition, most hits filed as inhibitors. 580,000 tested, 1.1% active. purified 12hLO, xylenol orange hydroperoxide absorbance. AID 1671190; also: % is scaled to controls: 0 for no effect and ±100 for the full control effect
Target sequence (P18054 whole entry, looked up): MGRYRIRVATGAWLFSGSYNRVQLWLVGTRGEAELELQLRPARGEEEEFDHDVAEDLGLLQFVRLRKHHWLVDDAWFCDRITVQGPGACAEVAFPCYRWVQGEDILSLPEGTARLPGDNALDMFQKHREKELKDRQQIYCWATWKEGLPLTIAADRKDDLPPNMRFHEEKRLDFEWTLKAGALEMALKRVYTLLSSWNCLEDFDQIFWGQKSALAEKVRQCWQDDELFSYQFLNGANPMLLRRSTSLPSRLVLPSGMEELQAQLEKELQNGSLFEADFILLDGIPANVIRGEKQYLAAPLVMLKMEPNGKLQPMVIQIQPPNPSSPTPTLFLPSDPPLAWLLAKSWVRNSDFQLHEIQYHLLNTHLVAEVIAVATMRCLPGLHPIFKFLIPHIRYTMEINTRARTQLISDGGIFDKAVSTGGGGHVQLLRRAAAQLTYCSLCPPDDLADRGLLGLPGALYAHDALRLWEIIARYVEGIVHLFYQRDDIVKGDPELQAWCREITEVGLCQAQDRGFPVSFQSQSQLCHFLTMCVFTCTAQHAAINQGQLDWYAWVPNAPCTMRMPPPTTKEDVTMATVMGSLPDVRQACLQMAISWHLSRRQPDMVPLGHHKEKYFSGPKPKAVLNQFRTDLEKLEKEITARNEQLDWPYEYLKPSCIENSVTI
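Purified human 12hLO (150 nM final) in 25 mM Hepes, 0.01% Triton X-100, pH 7.0 was preincubated 15 min at room temperature with compound. Then 40 uM arachidonic acid was added, 30 min. Hydroperoxide was read by Fe-XO absorbance ratio 573/405 nm.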
KB-V1 MDR tox: kills drug-selected multidrug resistant KB-V1 cells | KB-V1 MDR cells viability, CellTiter-Glo, 72 h | Potency, µM (highest dose often 46.1 µM), actives largely listed as cytotoxic | 400,000 tested, 3.4% active; also: % is scaled to controls: 0 for no effect and ±100 for the full control effect; nearly all actives have a fitted effect of over 60% in size
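Following 72 h at 37 degrees C with compound, KB-V1 cell viability was read by CellTiter-Glo luminescence, medium being phenol-red-free DMEM plus 10% FBS; concentration-response parameters came from normalized, curve-fitted qHTS data.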
Starred values were filed as active, the others as inactive; i = inactive; ? = inconclusive; . = no result given; ! = not confirmed by another sample; [ ] = remark or other dose. Unless noted, calls follow the shape of the dose curve; as a rule, active = well fitted curve in the direction sought with a large enough effect; inconclusive = small, poorly fitted or top-dose-only effect, or another doubt; inactive = no such curve, though single readings can be large; an effect the other way counts as inactive or inconclusive. Potency is read from the fitted curve at half-maximal effect.

SMILES | KB-3-1 tox | PINK1 expr mod | SW480 rereplic | MCF10A rereplic | ALOX12 inh | KB-V1 MDR tox
CCOC(=O)c1cnc2ccc(Br)cc2c1Nc1cccc([N+](=O)[O-])c1 | . | . | . | . | -1% | .
CC(Oc1c(Cl)cccc1Cl)C(=O)NN (stereo unspecified) | . | . | . | . | 19% | .
COc1ccccc1NC(=S)NCCC(c1ccccc1)c1ccccc1 | i | 3% | 4% | 33% | 35µM* | i
CCCNC(=O)c1ccc2c(=O)c(O)c(-c3ccc(F)cc3)[nH]c2c1 | ? | 0% | 5% | -3% | . | i
COc1ccc(/C=C2\SC(=S)N(CCCCCC(=O)Nc3cc(C)on3)C2=O)cc1OC | i | 14µM* | -2% | 3% | -7% | i
CCC(=O)N1CCN(c2ccc(NC(=O)c3cc4ccccc4o3)cc2Cl)CC1 | ? | -1% | -1% | ? | 0% | 9.2µM*
C[C@@H]1CN([C@H](C)CO)C(=O)CCCn2nncc2CO[C@@H]1CN(C)C(=O)CCC(F)(F)F | 1.6µM* | 0% | . | . | 0% | i
Cc1cc(C)n2nc(CC#N)c(C#N)c2n1 | i | 0% | 2% | 1% | -3% | ?
COc1ccc(Cc2nnc(SC(C)c3nc4ccccc4c(=O)[nH]3)o2)cc1 (stereo unspecified) | . | . | . | . | -12% | .
CCOC(=O)CNc1nc(-c2ccccc2)c2cc(C)ccc2n1 | . | . | . | . | 18% | .
O=C(CN1CCC(n2nnc3cc(F)ccc32)CC1)N1CCc2ccccc2C1 | i | -3%[38.3 µM] | ? | 5.2µM* | -20% | ?
COc1cc(C(=O)Nc2ccccc2C(=O)Nc2ccccn2)cc(OC)c1OC | 8.2µM* | 4% | 23µM* | ? | ? | 6.5µM*
O=S(=O)(c1ccc(Cl)s1)N1CCC(n2c(C(F)(F)F)nc3cccnc32)CC1 | . | . | . | . | -1% | .
Cc1ccc(OCC(=O)Nc2ccc(S(=O)(=O)Nc3nccs3)cc2)cc1 | . | . | . | . | -4% | .
CCCc1ccc(C(=O)NC(=O)c2ccccc2O)cc1 | ? | 45µM* | 3% | ? | 148% | ?
CCOC(=O)N1CCN(C(=O)COC(=O)c2ccc(N(C)C)cc2)CC1 | i | -1% | -4% | -3% | 239% | 21µM*
Cc1ccc(N(CC(=O)NC2CCCCC2C)S(=O)(=O)c2c(C)nn(C)c2C)cc1 (stereo unspecified) | i | 4% | -4% | -1% | -1% | i
O=C1c2cccc3c([N+](=O)[O-])ccc(c23)C(=O)N1c1ccccn1 | i | -2% | 12µM* | 4.1µM* | 95%[57.4 µM] | ?
COc1ccccc1NC(=S)N/N=C/c1ccc(O)cc1 | ? | 0% | 1% | 17% | ? | 21µM*
COc1ccccc1NC(=S)N/N=C/c1cccc(C)c1 | 15µM* | 10% | ? | ? | ? | ?
Cc1c(Cl)cccc1NC(=O)N1Cc2cccn2-c2ccccc21 | . | . | . | . | -38% | .
Nc1[nH]nc2nc3ccccc3cc12 | ? | 1% | -1% | 1% | 0% | ?
O=C(Nc1ccc2c(c1)OCO2)N1CCN(c2cccc(C(F)(F)F)c2)CC1 | i | -2% | -1% | 17% | -14% | i
COc1ccc(C(=O)c2sc(Nc3ccccc3OC)nc2N)cc1 | . | . | . | . | -33% | .
O=C(C(Cl)Cl)N1c2ccccc2OCC1c1ccccc1 (stereo unspecified) | 18µM* | -3% | -1% | ? | 0% | ?
SMILES | KB-3-1 tox | PINK1 expr mod | SW480 rereplic | MCF10A rereplic | ALOX12 inh | KB-V1 MDR tox
COCCCn1c(=O)/c(=C\c2ccc(OC(F)F)c(OC)c2)s/c1=C(/C#N)C(N)=O | i | 11% | -21% | ? | -13% | ?
COc1ccc(NC(=O)C2CCCN(S(=O)(=O)c3cccnc3)C2)cc1OC (stereo unspecified) | i | 0% | 1% | 4% | -13% | i
O=C1CO[C@H]2CCN(Cc3cccs3)CC[C@@H]2N1c1ccccc1 | . | . | . | . | -21%[176 µM] | .
O=[N+]([O-])c1ccc(NC(c2ccccc2)c2ccc3cccnc3c2O)cc1 (stereo unspecified) | 4.6µM* | -3% | 0.82µM* | ? | ? | ?
O=C(CSc1ncnc2c1oc1ccccc12)Nc1ccc2c(c1)OCCO2 | i | 15%[38.3 µM] | -2% | 22% | -23% | 16µM*
CCCn1c(CN(C)Cc2ccccc2)nc2c1c(=O)n(C)c(=O)n2C | i | 2% | 2% | 8% | 0% | ?
Oc1ccc(C2C(c3ccccc3)=NN=C(c3ccc(Cl)cc3)N2O)c(O)c1 (stereo unspecified) | ? | 27% | -137% | -36% | 32µM* | ?
Oc1ccc2ccccc2c1C=NNc1ccccn1 | ? | 2% | 7.3µM* | ? | -16% | 0.52µM*
c1cncc(-c2cncnc2NCc2cccs2)c1 | . | -1% | . | . | 7.9µM* | .
COc1ccc(-c2c(C)oc3c(C)c(OCCN4CCCCC4)ccc3c2=O)cc1 | . | . | . | . | -2% | .
c1ccc(-c2cn3nc(-c4ccccc4)sc3n2)cc1 | i | -1% | -2% | 4% | . | i
CCOc1ccc(C(=O)/C=C/c2cn(CN3CCN(C)CC3)c3ccccc23)cc1 | i | ? | ? | 10µM* | -21% | i
CC[N+](C)(C)CCOC1CC2CCC1(C)C2(C)C (stereo unspecified) | . | . | . | . | 8% | .
O=c1[nH]c(/C=C\c2ccc(O)cc2)nc(O)c1[N+](=O)[O-] | i | 0% | -1% | 9% | ? | i
CC(C)OC(=O)CC(=O)CSc1nc2c(c(-c3cccs3)c1C#N)CCC2 | i | 1% | 17% | 21µM* | 2% | i
Cc1ccc(C(=O)Nc2nnc(CC(=O)N/N=C/c3ccncc3)s2)cc1 | i | 2% | 21µM* | 0% | 2% | i
Cc1cccc2cc3c(N)c(C#N)sc3nc12 | ? | -2% | ? | ? | ? | 1.5µM*
CC(=O)OCCNc1cc(N2CCN(C)CC2)c2noc3c2c1C(=O)c1ccccc1-3 | i | 3% | 2% | 11% | 12% | i
CCN1/C(=C\C=C2\C(=O)N(c3ccccc3)C(=S)N2C)Sc2ccccc21 | i | 0% | 3% | -3% | ? | i
Cc1ccc(C(=O)NCCC2=CCCCC2)cc1C | . | . | . | . | -38% | .
CCC(C)Nc1nc(-c2cccc(OC)c2O)nc2ccccc12 (stereo unspecified) | ? | ? | 10% | ? | ? | ?
COC(=O)Cc1cc(=O)oc2cc(O)ccc12 | i | 3% | 18µM* | 16µM* | -11% | i

Assay outcomes (PubChem)
